# In PubChem BioAssay (Tox21):
# Results filed as inconclusive are left out. A call without a number means that no potency is given here. Active and inactive are the calls of the source. Unless noted, calls follow the shape of the full dose curve.
# Columns and labels:
# [1] = Nuclear factor erythroid 2-related factor 2/antioxidant responsive element (Nrf2/ARE) small molecule agonists: luciferase reporter gene qHTS assay in human keratinocytes (AID 1919969); also: nearly all actives have a fitted effect of over 35% in size; also: potency is read from the fitted curve at half-maximal effect
# [2] = biological target: Gonadotropin-releasing hormone receptor (Homo sapiens) (UniProt P30968); experiment: Human gonadotropin-releasing hormone receptor (GnRHR) small molecule agonists, calcium flux assay in GnRHR-HEK293 cells (AID 1920063); also: nearly all actives have a fitted effect of over 35% in size
# Procedure, shortened: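 Calcium-dye fluorescence, Ex/Em=480/540, recorded every 1 sec over 3 min after compound addition to GnRHR-HEK293 cells. Cells had been seeded 18 hours earlier and dye-loaded for 1 hour at 37 C. Fifteen concentrations, triplicates.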
# [3] = biological target: KiSS-1 receptor (Homo sapiens) (UniProt Q969F8); experiment: Human kisspeptin (KISS1R) small molecule agonists, calcium flux assay in KISS1R-HEK293 cells (AID 1920064; active = well fitted activation curve with a large enough effect in the repeat runs)
# Procedure, shortened: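 Calcium flux read-out: kinetic fluorescence at Ex/Em=480/540, 1 s intervals over 3 min, after pin-tool compound addition to dye-loaded KISS1R-HEK293 cells. Fifteen concentrations, triplicates.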
# [4] = p53 small molecule agonists, cell-based qHTS assay with human liver microsomes (AID 1963577)
# Procedure, shortened: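 Fluorescence of the beta-lactamase reporter in p53RE-bla cells, detected with LiveBLAzer substrate (2 h, room temperature, dark), served as the read-out after 16 h compound exposure at 37 C with human liver microsomes and NADPH, each 0.5 mg/mL final.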
# [5] = p53 small molecule agonists, cell-based qHTS assay with rat liver microsomes (AID 1963578)
# Procedure, shortened: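 Cells carrying a p53 response element–beta-lactamase reporter were plated and rested 5 h, then dosed with compound in DMSO plus rat liver microsomes and NADPH, each at 0.5 mg/mL final. After 16 h at 37 C, LiveBLAzer substrate was added for 2 h.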
# [6] = p53 small molecule agonists, cell-based qHTS assay: qHTS cell viability counter screen (AID 1963581); also: nearly all actives have a fitted effect of over 45% in size; also: potency is read from the fitted curve at half-maximal effect
# Procedure, shortened: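 Cytotoxicity read-out: ATP-based luminescence (CellTiter-Glo, 30 min RT) measured in the same wells as the p53 reporter assay, HCT-116 p53RE-bla cells, 16 h compound exposure at 37 C.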
# [7] = p53 small molecule agonists, cell-based qHTS assay (AID 1963582; active = well fitted activation curve with a large enough effect in the signal ratio in the repeat runs, not every such curve was filed as active; the % refers to the signal ratio; also: potency is read from the fitted curve at half-maximal effect)
# Procedure, shortened: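 Fluorescence intensity read-out of a beta-lactamase reporter under a p53 response element. Cells were exposed to DMSO-dissolved compounds for 16 h at 37 C, then developed with FRET substrate for 2 h at RT.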
# [8] = biological target: 5-hydroxytryptamine receptor 2A (Homo sapiens) (UniProt P28223); experiment: 5-hydroxytryptamine receptor 2A (HTR2A) small molecule antagonists, cell-based qHTS assay (AID 1963586); also: nearly all actives have a fitted effect of over 45% in size
# Procedure, shortened: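 CHO cells stably expressing human HTR2A were plated for 18 h at 37 C, then loaded with calcium dye for 1 h. Compounds were preincubated 5 min at room temperature before DOI (4 nM solution) was added. Kinetic fluorescence was read for 3 min.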
# [9] = biological target: 5-hydroxytryptamine receptor 2A (Homo sapiens) (UniProt P28223); experiment: 5-hydroxytryptamine receptor 2A (HTR2A) small molecule agonists, cell-based qHTS assay (AID 1963587); also: nearly all actives have a fitted effect of over 30% in size; also: potency is read from the fitted curve at half-maximal effect
# Procedure, shortened: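 HTR2A-CHO cells, plated 18 h at 37 C/5% CO2, dye-loaded 1 h at 37 C; compounds in DMSO added by pin tool (agonist mode). Intracellular calcium flux read as kinetic fluorescence on FDSS over 2 min at 1 s intervals.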
# [10] = biological target: Muscarinic acetylcholine receptor M1 (Homo sapiens) (UniProt P11229); experiment: Cholinergic receptor muscarinic 1 (CHRM1) small molecule antagonists, cell-based qHTS assay (AID 1963588); also: nearly all actives have a fitted effect of over 40% in size
# Procedure, shortened: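 Compounds were tested at 15 concentrations in three independent runs. Dye-loaded CHRM1-CHO cells were exposed 5 min at room temperature before stimulation by acetylcholine added at 50nM. Intracellular calcium was read kinetically on FDSS for 3 min.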
# [11] = biological target: Muscarinic acetylcholine receptor M1 (Homo sapiens) (UniProt P11229); experiment: Cholinergic receptor muscarinic 1 (CHRM1) small molecule agonists, cell-based qHTS assay (AID 1963589); also: nearly all actives have a fitted effect of over 35% in size
# Procedure, shortened: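 Calcium flux read-out: kinetic fluorescence at 1 sec intervals after pin-tool compound addition to dye-loaded CHRM1-CHO cells (human M1). Agonist mode; 15 concentrations tested in triplicate independent runs.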
# [12] = cAMP Responsive Elements (CRE) small molecule agonists, cell-based qHTS assay (AID 1963590)
# Procedure, shortened: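 Beta-lactamase reporter readout: LiveBLAzer B/G FRET substrate, 2 h at room temperature, added after 3 h compound treatment of CRE-bla HEK 293T cells at 37 C/5% CO2.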
# [13] = cAMP Responsive Elements (CRE) small molecule antagonists, cell-based qHTS assay (AID 1963591; active = well fitted inhibition curve with a large enough effect in the signal ratio in the repeat runs, not every such curve was filed as active; the % refers to the signal ratio)
# Procedure, shortened: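 HEK293T CRE-bla; 18 h preincubation; compound pin-transfer; NKH477 0.25 uM final, 3 h, 37 C; LiveBLAzer FRET substrate 2 h RT.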
# [14] = biological target: Beta-2 adrenergic receptor (Homo sapiens) (UniProt P07550); experiment: Adrenergic beta2 receptor (ADRB2) small molecule antagonists, cell-based qHTS assay (AID 1963592); also: nearly all actives have a fitted effect of over 50% in size; also: potency is read from the fitted curve at half-maximal effect
# Procedure, shortened: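 Assay format: CHO-ADRB2 cells, 18-20hr seeding at 37C/5% CO2, then compound plus 1nM isoproterenol agonist mix for 0.5hr RT. Homogeneous time-resolved fluorescence cAMP detection after 1hr, expressed as 665/615 nm ratio.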
# [15] = biological target: Beta-2 adrenergic receptor (Homo sapiens) (UniProt P07550); experiment: Adrenergic beta2 receptor (ADRB2) small molecule agonists, cell-based qHTS assay (AID 1963593);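 also: CHO cells stably overexpressing human ADRB2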
# Procedure, shortened: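 CHO cells stably over-expressing ADRB2 were plated overnight at 37C, then dosed with compounds plus a stimulation mix containing 100uM IBMX and 25uM Ro-20-1724 for 0.5hr at room temperature. cAMP was measured by HTRF competition, 1hr.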
# [16] = biological target: D(2) dopamine receptor (Homo sapiens) (UniProt P14416); experiment: Dopamine D2 receptor (DRD2) small molecule agonists, cell-based qHTS assay (AID 1963594); also: nearly all actives have a fitted effect of over 35% in size
# Procedure, shortened: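 HEK293 cells stably expressing DRD2 were cultured 24 h at 37 C, then given Ro20-1724 (0.1 mM final) and compounds for 10 min at room temperature. NKH477 (200nM) was then added for 30 min. cAMP was read by HTRF.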
# [17] = biological target: D(2) dopamine receptor (Homo sapiens) (UniProt P14416); experiment: Dopamine D2 receptor (DRD2) small molecule antagonists, cell-based qHTS assay (AID 1963595; active = well fitted inhibition curve with a large enough effect in the signal ratio in the repeat runs, with a control signal flat; the % refers to the signal ratio; also: potency is read from the fitted curve at half-maximal effect)
# Procedure, shortened: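 Antagonism was scored as restored cAMP in HEK293-DRD2 cells. These cells were stimulated with 200 nM NKH477 and 12 nM quinpirole for 30 min at room temperature, in the presence of 0.1 mM Ro20-1724.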
# [18] = G protein-coupled receptor (GPCR) small molecule agonists, calcium flux assay: HEK293 wild type cell line counter screen (AID 1920065); also: potency is read from the fitted curve at half-maximal effect
# Procedure, shortened: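 Agonist mode; 18 h seeding at 37 C, 1 h dye load at 37 C; compounds pinned from DMSO, ATP as positive control; kinetic fluorescence 480/540 nm, 3 min, 1 s reads; 15 concentrations, triplicate.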
# [19] = p53 small molecule agonists, cell-based qHTS assay with human liver microsomes: qHTS cell viability counter screen (AID 1963579); also: nearly all actives have a fitted effect of over 45% in size; also: potency is read from the fitted curve at half-maximal effect
# Procedure, shortened: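 Cytotoxicity counter screen: p53RE-bla, 4,000 cells/well; 5 h settle, 37 C/5% CO2; cpd + HLM 0.5 mg/mL + NADPH 0.5 mg/mL (final); 16 h, 37 C; CellTiter-Glo, 30 min RT, luminescence.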
# [20] = p53 small molecule agonists, cell-based qHTS assay with rat liver microsomes: qHTS cell viability counter screen (AID 1963580); also: nearly all actives have a fitted effect of over 45% in size; also: potency is read from the fitted curve at half-maximal effect
# Procedure, shortened: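 Counter screen for cytotoxicity under metabolic activation: rat liver microsomes and NADPH, 0.5 mg/mL final each, added with compounds to p53RE-bla HCT-116 cells; 16 h at 37 C, then ATP luminescence read.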
# Sequence of Beta-2 adrenergic receptor (Homo sapiens) (P07550 whole entry, looked up): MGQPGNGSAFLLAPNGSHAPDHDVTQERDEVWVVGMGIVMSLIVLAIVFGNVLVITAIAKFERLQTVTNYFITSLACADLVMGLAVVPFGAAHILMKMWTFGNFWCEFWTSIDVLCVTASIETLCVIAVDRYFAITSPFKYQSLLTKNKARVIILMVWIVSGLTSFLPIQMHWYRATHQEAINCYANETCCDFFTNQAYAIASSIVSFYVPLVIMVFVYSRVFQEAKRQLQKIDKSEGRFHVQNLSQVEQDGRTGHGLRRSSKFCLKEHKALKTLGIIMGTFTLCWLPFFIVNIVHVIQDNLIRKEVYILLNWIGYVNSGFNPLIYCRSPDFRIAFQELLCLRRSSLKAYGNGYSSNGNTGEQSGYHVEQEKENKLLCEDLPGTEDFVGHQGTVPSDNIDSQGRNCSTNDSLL
# Sequence of KiSS-1 receptor (Homo sapiens) (Q969F8 whole entry, looked up): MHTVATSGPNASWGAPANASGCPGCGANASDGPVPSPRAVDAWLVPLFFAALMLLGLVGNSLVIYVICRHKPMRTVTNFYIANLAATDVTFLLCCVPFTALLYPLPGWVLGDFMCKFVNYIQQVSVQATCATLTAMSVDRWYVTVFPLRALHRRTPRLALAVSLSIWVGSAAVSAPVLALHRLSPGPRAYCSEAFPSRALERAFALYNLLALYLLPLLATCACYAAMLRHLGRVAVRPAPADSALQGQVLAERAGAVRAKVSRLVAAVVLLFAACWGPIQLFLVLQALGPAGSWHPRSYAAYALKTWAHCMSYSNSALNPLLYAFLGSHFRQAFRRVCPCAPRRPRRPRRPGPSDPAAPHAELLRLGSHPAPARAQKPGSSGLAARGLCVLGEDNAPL
# Sequence of Gonadotropin-releasing hormone receptor (Homo sapiens) (P30968 whole entry, looked up): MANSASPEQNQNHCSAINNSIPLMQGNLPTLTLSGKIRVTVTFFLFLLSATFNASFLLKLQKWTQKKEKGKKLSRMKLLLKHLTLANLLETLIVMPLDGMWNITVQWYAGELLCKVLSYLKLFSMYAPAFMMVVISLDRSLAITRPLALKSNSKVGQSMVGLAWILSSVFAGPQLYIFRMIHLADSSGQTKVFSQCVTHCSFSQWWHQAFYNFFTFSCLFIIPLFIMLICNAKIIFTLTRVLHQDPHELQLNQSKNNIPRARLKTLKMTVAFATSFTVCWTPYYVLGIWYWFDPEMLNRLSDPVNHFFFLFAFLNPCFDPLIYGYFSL
# Sequence of D(2) dopamine receptor (Homo sapiens) (P14416 whole entry, looked up): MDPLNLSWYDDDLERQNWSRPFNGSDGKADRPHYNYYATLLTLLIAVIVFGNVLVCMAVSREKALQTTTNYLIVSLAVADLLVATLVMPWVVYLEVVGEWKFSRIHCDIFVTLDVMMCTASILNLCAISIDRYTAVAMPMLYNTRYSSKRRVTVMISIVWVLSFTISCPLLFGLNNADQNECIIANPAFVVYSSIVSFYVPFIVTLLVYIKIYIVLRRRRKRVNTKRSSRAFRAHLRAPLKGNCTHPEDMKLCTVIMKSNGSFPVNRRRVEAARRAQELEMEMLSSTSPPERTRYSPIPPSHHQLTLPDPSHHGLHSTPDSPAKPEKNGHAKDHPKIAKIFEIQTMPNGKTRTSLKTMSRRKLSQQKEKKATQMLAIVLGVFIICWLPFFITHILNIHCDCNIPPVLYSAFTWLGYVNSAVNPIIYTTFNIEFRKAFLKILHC
# Sequence of 5-hydroxytryptamine receptor 2A (Homo sapiens) (P28223 whole entry, looked up): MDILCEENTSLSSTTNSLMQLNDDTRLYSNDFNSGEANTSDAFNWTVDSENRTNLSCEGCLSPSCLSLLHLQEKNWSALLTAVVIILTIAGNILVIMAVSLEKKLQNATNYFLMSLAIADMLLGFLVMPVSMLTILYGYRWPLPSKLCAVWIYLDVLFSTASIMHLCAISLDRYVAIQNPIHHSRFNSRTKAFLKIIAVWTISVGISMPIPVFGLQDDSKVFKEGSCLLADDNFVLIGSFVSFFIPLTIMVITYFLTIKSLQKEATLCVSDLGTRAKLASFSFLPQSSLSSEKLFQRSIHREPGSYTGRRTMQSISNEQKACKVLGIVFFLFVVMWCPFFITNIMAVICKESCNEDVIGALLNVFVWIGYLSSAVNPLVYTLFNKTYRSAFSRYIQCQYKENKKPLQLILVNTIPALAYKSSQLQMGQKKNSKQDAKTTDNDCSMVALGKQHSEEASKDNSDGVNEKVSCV
# Sequence of Muscarinic acetylcholine receptor M1 (Homo sapiens) (P11229 whole entry, looked up): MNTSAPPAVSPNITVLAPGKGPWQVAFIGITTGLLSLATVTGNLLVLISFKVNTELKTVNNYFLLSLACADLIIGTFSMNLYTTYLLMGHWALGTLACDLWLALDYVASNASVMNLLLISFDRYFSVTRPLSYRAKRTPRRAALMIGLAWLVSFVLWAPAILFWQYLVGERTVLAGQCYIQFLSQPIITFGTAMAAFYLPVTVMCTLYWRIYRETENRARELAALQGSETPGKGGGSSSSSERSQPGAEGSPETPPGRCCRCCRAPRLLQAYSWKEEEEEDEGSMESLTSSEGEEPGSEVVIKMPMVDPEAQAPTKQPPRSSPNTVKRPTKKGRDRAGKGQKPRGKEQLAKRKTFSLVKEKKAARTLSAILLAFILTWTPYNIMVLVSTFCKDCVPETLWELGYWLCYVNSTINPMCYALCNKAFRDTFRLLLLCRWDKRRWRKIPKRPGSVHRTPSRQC
Structure (SMILES),Potency [1],Potency [2],Potency [3],Potency [4],Potency [5],Potency [6],Potency [7],Potency [8],Potency [9],Potency [10],Potency [11],Potency [12],Potency [13],Potency [14],Potency [15],Potency [16],Potency [17],Potency [18],Potency [19],Potency [20]
CCC1OCC(COc2ccc(Oc3ccccc3)cc2)O1 (centres undefined),68.6 µM (active),inactive,inactive,inactive,inactive,inactive,inactive,inactive,inactive,inactive,inactive,inactive,inactive,inactive,inactive,inactive,inactive,,,
CC1=C(/C=C/C(C)=C/C=C/C(C)=C\C=O)C(C)(C)CCC1,64.9 µM (active),inactive,,inactive,inactive,inactive,,inactive,inactive,inactive,inactive,,,inactive,,inactive,inactive,inactive,,
O=C(NCc1ncc(C(F)(F)F)cc1Cl)c1c(Cl)cccc1Cl,inactive,inactive,,inactive,inactive,inactive,inactive,inactive,inactive,inactive,inactive,,inactive,inactive,,inactive,inactive,inactive,inactive,
CCc1nn(CCCN2CCN(c3cccc(Cl)c3)CC2)c(=O)n1CCOc1ccccc1,inactive,inactive,,inactive,inactive,inactive,inactive,,inactive,,,,,,,inactive,,inactive,,inactive
C=C[C@](C)(O)CC[C@@H]1[C@@]2(C)CCCC(C)(C)[C@@H]2CC[C@@]1(C)O,inactive,inactive,,inactive,inactive,9.13 µM (active),inactive,inactive,inactive,inactive,inactive,,inactive,,,inactive,43.3 µM (active),inactive,32.4 µM (active),45.8 µM (active)
O[Si](c1ccccc1)(c1ccccc1)c1ccccc1,inactive,inactive,inactive,,inactive,inactive,,inactive,inactive,inactive,inactive,inactive,inactive,inactive,,inactive,inactive,,inactive,inactive
O=C(Nc1ccccc1)c1cc(Cl)ccc1O,13.7 µM (active),inactive,,inactive,inactive,40.8 µM (active),,inactive,,inactive,inactive,,,61.1 µM (active),,inactive,inactive,12.3 µM (active),,
CC1=C(/C=C/C(C)=C/C=C/C(C)=C/C=O)C(C)(C)CCC1,27.1 µM (active),inactive,inactive,inactive,,,,inactive,inactive,inactive,inactive,,,inactive,inactive,,inactive,,,
Cc1cc(=O)oc2cc(N(C)C)ccc12,inactive,inactive,inactive,,inactive,inactive,32.4 µM (active),inactive,inactive,,inactive,,,inactive,,inactive,inactive,,inactive,inactive
O=C(CCCCCCC(=O)Nc1ccccc1)NO,8.41 µM (active),inactive,,inactive,inactive,inactive,inactive,inactive,inactive,inactive,inactive,inactive,,inactive,inactive,inactive,,inactive,inactive,inactive
COC(=O)Nc1nc2ccc(C(=O)c3ccccc3)cc2[nH]1,3.76 µM (active),inactive,inactive,inactive,inactive,,,,,,,,inactive,inactive,,inactive,inactive,,,inactive
COC(C)(C)OC,inactive,inactive,,,,inactive,,inactive,,inactive,,inactive,inactive,inactive,,inactive,inactive,inactive,inactive,inactive
CCCCCCCCCCCCCCOS(=O)(=O)O,inactive,inactive,,inactive,inactive,,inactive,,43.6 µM (active),inactive,inactive,,inactive,inactive,inactive,inactive,inactive,inactive,inactive,inactive
O=C(OCC(COC(=O)c1cccnc1)(COC(=O)c1cccnc1)COC(=O)c1cccnc1)c1cccnc1,inactive,inactive,,,,inactive,,inactive,inactive,inactive,inactive,inactive,,inactive,inactive,inactive,inactive,inactive,inactive,inactive
CC1(C)[C@@H](OC(=O)CCC(=O)O)CC[C@]2(C)[C@H]3C(=O)C=C4[C@@H]5C[C@@](C)(C(=O)O)CC[C@]5(C)CC[C@@]4(C)[C@]3(C)CC[C@@H]12,inactive,inactive,inactive,,inactive,inactive,,inactive,inactive,inactive,inactive,inactive,inactive,inactive,,inactive,inactive,,inactive,inactive
O=[N+]([O-])c1ccc(O/N=C/c2cc(Br)c(O)c(Br)c2)c([N+](=O)[O-])c1,60.8 µM (active),inactive,inactive,,inactive,,,inactive,inactive,,inactive,,,inactive,,inactive,inactive,,inactive,inactive
